Results taken from article PMC7862700, “An all-to-all approach to the identification of sequence-specific readers for epigenetic DNA modifications on cytosine”.

Columns and labels:
Experiment in all cases: DAPPL (digital affinity profiling via proximity ligation, sequencing); 10 mM Tris-HCl pH 7.5, 50 mM NaCl, 1 mM DTT, 4% glycerol, room temperature, 30 min; GST-TFs on glutathione beads, 16-mer random dsDNA library, 0.1% formaldehyde crosslink after washing; high values mean tight binding
HSF1 = HSF1 (Homo sapiens, UniProt Q00613 1-529); conditions: protein: recombinant; tags: N-terminal GST; chain copies: 3; dsDNA, one strand shown
HSF1, sequence (Q00613 whole entry, the tested form may be a part): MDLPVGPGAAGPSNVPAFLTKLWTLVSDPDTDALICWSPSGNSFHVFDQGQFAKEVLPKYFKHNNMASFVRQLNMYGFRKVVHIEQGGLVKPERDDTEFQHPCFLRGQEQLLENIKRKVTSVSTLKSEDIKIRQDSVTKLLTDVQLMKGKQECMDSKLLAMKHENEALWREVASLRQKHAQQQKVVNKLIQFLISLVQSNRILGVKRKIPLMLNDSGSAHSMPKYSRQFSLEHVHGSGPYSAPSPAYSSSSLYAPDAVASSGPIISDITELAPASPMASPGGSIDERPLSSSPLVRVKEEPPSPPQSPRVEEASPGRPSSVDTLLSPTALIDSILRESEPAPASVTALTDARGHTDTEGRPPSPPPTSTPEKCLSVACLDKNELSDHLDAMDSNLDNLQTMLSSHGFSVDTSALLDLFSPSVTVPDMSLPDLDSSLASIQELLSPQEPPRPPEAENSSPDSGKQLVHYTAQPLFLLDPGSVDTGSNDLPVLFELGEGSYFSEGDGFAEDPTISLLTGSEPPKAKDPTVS
Procedure, shortened: (§1)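 Yeast served to express human transcription factors as GST fusions, which were then captured on glutathione beads and labelled with DNA barcodes. Pooled with a tag-only sample, they were incubated with 200 nmole of a 16-mer random double-stranded DNA library for 30 min at room temperature in Tris/NaCl/DTT/glycerol buffer, washed, crosslinked with 0.1% formaldehyde, ligated by proximity, amplified by PCR and sequenced. Dividing each hexamer's read frequency for a factor by its frequency for the tag-only sample gives the binding signal.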

ELK1 = target: T1, ELK1 (Homo sapiens, UniProt P19419 1-428); conditions: protein: recombinant; tags: N-terminal GST; dsDNA, one strand shown
T1 sequence: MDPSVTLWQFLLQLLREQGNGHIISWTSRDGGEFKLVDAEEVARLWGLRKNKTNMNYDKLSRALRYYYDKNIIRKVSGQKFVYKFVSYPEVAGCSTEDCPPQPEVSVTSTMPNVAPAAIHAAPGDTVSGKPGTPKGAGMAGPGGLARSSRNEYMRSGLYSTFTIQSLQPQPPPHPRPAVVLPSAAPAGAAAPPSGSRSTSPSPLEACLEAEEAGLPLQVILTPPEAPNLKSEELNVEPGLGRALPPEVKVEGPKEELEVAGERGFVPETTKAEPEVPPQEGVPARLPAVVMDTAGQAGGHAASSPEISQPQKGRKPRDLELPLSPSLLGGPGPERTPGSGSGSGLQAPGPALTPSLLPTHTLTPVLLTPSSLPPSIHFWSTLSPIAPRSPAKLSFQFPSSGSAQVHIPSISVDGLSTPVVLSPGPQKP
Procedure, shortened: as §1

ERG = target: T2, ERG (Homo sapiens, UniProt P11308 1-479); conditions: protein: recombinant; tags: N-terminal GST; dsDNA, one strand shown
T2 sequence: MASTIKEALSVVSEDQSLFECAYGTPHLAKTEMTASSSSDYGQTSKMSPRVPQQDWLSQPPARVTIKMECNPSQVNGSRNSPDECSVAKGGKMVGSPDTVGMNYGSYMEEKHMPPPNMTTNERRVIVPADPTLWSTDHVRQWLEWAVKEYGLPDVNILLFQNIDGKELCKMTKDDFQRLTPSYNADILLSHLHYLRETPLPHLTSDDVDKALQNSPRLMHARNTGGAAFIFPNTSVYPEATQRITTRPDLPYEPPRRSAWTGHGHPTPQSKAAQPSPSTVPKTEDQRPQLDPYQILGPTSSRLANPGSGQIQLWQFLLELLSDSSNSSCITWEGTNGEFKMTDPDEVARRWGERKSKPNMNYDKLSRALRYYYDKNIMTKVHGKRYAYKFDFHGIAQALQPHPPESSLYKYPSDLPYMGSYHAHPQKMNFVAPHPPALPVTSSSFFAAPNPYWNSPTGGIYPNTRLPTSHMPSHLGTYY
Procedure, shortened: as §1

ELF1 = ELF1 (Homo sapiens, UniProt P32519 1-619); conditions: protein: recombinant; tags: N-terminal GST; dsDNA, one strand shown
ELF1, sequence (P32519 whole entry): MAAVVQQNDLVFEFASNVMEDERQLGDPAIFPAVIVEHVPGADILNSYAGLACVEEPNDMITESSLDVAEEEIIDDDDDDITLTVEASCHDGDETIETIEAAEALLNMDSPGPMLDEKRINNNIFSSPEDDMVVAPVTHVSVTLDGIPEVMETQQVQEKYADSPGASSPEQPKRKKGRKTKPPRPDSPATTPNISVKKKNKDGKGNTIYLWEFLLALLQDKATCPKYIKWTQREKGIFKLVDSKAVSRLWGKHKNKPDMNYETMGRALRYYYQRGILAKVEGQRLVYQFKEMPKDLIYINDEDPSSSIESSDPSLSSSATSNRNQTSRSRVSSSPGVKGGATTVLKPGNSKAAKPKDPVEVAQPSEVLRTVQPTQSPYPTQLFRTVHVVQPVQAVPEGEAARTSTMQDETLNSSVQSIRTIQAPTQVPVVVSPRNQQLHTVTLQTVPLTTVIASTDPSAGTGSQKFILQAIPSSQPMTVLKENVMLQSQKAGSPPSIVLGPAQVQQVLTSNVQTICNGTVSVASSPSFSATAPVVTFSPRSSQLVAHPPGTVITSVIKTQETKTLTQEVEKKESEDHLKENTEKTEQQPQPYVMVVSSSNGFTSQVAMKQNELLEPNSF
Procedure, shortened: as §1

EHF = target: T3, EHF (Homo sapiens, UniProt Q9NZC4 1-300); conditions: protein: recombinant; tags: N-terminal GST; dsDNA, one strand shown
T3 sequence: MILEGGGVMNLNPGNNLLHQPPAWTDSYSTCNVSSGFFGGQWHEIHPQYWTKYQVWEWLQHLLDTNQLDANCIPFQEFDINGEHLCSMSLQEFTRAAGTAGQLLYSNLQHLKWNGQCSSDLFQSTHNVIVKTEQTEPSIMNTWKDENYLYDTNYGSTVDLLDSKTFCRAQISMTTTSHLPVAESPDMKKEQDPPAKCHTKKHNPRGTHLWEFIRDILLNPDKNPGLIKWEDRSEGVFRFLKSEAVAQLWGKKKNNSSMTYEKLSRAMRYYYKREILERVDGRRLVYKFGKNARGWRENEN
Procedure, shortened: as §1

SPI1 = SPI1 (Homo sapiens, UniProt P17947 1-270); conditions: protein: recombinant; tags: N-terminal GST; dsDNA, one strand shown
Procedure, shortened: as §1

SPIB = SPIB (Homo sapiens, UniProt Q01892 1-262); conditions: protein: recombinant; tags: N-terminal GST; dsDNA, one strand shown
SPIB, sequence (Q01892 whole entry): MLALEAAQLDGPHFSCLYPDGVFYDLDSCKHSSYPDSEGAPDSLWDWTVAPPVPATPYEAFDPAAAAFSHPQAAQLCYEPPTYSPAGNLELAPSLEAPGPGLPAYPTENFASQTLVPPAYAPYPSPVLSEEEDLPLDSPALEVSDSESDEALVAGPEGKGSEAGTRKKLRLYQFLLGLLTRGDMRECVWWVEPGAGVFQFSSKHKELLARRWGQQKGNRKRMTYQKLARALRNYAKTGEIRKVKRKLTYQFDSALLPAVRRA
Procedure, shortened: as §1

ELK3 = target: T4, ELK3 (Homo sapiens, UniProt P41970 1-407); conditions: protein: recombinant; tags: N-terminal GST; dsDNA, one strand shown
T4 sequence: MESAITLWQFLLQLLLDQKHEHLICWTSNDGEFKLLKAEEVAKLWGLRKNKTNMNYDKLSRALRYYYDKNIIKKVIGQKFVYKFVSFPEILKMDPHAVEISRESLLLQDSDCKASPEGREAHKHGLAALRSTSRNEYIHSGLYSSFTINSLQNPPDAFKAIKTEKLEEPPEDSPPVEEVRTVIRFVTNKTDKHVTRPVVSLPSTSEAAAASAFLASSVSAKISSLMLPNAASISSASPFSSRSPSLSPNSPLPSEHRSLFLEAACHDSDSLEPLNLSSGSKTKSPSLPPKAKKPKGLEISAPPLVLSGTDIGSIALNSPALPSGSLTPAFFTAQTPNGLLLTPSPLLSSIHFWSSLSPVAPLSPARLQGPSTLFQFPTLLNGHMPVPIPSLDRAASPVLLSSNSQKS
Procedure, shortened: as §1

SPIC = target: T5, SPIC (Homo sapiens, UniProt Q8N5J4 1-248); conditions: protein: recombinant; tags: N-terminal GST; dsDNA, one strand shown
T5 sequence: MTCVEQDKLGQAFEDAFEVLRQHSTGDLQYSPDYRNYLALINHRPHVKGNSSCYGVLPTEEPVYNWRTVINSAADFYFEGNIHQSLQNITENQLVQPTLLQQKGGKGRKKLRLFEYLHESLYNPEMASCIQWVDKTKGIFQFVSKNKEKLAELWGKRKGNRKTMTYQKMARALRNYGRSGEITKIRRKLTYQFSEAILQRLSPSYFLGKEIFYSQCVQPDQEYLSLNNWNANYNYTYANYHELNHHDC
Procedure, shortened: as §1

ELK4 = target: T6, ELK4 (Homo sapiens, UniProt P28324-2 1-405); conditions: protein: recombinant; tags: N-terminal GST; dsDNA, one strand shown
T6 sequence: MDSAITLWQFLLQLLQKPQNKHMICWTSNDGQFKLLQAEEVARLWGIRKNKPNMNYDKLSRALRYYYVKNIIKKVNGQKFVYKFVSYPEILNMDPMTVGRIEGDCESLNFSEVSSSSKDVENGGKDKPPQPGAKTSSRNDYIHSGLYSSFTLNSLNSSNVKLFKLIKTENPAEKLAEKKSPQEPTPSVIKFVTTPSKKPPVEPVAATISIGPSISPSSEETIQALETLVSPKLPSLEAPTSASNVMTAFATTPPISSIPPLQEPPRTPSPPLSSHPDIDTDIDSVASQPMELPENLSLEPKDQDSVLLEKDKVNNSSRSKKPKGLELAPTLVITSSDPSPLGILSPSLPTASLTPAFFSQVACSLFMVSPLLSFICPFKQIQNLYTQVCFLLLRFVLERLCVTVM
Procedure, shortened: as §1

ETV2 = target: T7, ETV2 (Homo sapiens, UniProt O00321 1-342); conditions: protein: recombinant; tags: N-terminal GST; dsDNA, one strand shown
T7 sequence: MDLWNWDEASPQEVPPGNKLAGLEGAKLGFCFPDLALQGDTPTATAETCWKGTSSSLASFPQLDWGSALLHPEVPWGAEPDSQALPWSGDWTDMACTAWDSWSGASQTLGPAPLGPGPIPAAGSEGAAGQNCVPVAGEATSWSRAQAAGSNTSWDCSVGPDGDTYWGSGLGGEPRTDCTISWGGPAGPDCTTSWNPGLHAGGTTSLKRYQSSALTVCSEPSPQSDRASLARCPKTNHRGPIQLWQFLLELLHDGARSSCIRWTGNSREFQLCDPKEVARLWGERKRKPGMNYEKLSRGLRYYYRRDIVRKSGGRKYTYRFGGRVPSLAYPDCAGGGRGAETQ
Procedure, shortened: as §1

ELF3 = target: T8, ELF3 (Homo sapiens, UniProt P78545 1-371); conditions: protein: recombinant; tags: N-terminal GST; dsDNA, one strand shown
T8 sequence: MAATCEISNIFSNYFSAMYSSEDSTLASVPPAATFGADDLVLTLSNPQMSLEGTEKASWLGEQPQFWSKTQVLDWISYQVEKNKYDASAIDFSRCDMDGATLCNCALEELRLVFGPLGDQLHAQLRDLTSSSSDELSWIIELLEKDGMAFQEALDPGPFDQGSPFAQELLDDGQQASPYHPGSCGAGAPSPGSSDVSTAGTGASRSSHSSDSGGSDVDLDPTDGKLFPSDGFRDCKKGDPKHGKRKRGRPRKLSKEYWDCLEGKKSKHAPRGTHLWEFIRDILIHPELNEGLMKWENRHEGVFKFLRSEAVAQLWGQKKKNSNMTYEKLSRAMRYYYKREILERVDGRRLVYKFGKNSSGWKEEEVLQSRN
Procedure, shortened: as §1

ETV1 = ETV1 (Homo sapiens, UniProt P50549 1-477); conditions: protein: recombinant; tags: N-terminal GST; dsDNA, one strand shown
ETV1, sequence (P50549 whole entry): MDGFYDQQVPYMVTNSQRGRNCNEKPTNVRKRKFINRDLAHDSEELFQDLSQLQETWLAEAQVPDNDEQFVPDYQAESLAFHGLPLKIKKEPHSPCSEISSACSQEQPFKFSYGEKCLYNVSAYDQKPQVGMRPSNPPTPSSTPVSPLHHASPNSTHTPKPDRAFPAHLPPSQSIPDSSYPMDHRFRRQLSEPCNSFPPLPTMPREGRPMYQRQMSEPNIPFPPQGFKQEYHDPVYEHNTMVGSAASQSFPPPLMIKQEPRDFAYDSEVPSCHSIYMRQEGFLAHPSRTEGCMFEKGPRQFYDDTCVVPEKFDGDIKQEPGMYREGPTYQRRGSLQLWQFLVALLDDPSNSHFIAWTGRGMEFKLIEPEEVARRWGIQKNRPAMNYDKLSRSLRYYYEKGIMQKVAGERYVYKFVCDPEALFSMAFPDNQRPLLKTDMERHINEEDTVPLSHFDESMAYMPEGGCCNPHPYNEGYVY
Procedure, shortened: as §1

ERF = target: T9, ERF (Homo sapiens, UniProt P50548 1-548); conditions: protein: recombinant; tags: N-terminal GST; dsDNA, one strand shown
T9 sequence: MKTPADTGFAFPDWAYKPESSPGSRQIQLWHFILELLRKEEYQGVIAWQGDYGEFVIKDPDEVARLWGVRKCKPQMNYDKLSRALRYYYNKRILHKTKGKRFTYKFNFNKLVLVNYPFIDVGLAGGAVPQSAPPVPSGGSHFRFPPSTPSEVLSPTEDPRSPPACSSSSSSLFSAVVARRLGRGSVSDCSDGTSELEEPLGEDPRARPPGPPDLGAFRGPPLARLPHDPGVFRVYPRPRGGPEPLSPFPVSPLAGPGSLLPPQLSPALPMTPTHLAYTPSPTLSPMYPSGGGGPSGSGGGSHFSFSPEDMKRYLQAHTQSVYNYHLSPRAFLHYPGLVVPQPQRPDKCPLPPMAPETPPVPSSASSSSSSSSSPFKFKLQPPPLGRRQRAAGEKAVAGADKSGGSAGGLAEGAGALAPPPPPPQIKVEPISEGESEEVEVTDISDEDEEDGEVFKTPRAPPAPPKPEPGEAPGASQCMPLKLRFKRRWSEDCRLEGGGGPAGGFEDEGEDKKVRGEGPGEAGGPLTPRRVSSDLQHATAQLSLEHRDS
Procedure, shortened: as §1

ETS2 = target: T10, ETS2 (Homo sapiens, UniProt P15036 1-469); conditions: protein: recombinant; tags: N-terminal GST; dsDNA, one strand shown
T10 sequence: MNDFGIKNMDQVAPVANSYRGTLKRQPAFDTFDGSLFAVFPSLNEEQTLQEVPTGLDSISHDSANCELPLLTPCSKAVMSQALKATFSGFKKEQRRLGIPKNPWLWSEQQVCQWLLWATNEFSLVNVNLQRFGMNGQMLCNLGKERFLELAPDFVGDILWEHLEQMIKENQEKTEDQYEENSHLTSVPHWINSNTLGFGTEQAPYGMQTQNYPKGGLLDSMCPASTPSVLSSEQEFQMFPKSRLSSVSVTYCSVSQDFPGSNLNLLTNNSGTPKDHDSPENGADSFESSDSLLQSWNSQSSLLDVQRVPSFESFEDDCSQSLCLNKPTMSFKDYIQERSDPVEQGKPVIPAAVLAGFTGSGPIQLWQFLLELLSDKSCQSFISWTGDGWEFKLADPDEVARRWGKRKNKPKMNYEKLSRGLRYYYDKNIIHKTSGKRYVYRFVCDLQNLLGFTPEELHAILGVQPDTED
Procedure, shortened: as §1

| Sequence | binding signal (HSF1) | binding signal (ELK1) | binding signal (ERG) | binding signal (ELF1) | binding signal (EHF) | binding signal (SPI1) | binding signal (SPIB) | binding signal (ELK3) | binding signal (SPIC) | binding signal (ELK4) | binding signal (ETV2) | binding signal (ELF3) | binding signal (ETV1) | binding signal (ERF) | binding signal (ETS2) |
| --- | --- | --- | --- | --- | --- | --- | --- | --- | --- | --- | --- | --- | --- | --- | --- |
| ACAGAA | 1.27 fold enrichment (6-mer frequency, TF over GST control) | – | – | – | – | – | – | – | – | – | – | – | – | – | – |
| CGCAAA | 1.01 fold enrichment (6-mer frequency, TF over GST control) | 1.01 fold enrichment (6-mer frequency, TF over GST control) | 1.04 fold enrichment (6-mer frequency, TF over GST control) | 1 fold enrichment (6-mer frequency, TF over GST control) | 1.03 fold enrichment (6-mer frequency, TF over GST control) | 1.05 fold enrichment (6-mer frequency, TF over GST control) | 1.02 fold enrichment (6-mer frequency, TF over GST control) | 1.08 fold enrichment (6-mer frequency, TF over GST control) | 1.02 fold enrichment (6-mer frequency, TF over GST control) | 1.03 fold enrichment (6-mer frequency, TF over GST control) | 1.07 fold enrichment (6-mer frequency, TF over GST control) | 1.13 fold enrichment (6-mer frequency, TF over GST control) | 1.11 fold enrichment (6-mer frequency, TF over GST control) | 1.1 fold enrichment (6-mer frequency, TF over GST control) | 1.06 fold enrichment (6-mer frequency, TF over GST control) |
